AmpC inh detg: blocks E. coli AmpC beta-lactamase in detergent assay; P00811; AmpC hydrolysis of nitrocefin, absorbance 480 nm, 0.01% Triton; Potency, µM (top dose mostly 114 µM), usual class: inhibitors; 370,000 tested, 0.041% active; note: nearly all actives have a fitted effect of over 25% in size
Target sequence (P00811 whole entry, looked up): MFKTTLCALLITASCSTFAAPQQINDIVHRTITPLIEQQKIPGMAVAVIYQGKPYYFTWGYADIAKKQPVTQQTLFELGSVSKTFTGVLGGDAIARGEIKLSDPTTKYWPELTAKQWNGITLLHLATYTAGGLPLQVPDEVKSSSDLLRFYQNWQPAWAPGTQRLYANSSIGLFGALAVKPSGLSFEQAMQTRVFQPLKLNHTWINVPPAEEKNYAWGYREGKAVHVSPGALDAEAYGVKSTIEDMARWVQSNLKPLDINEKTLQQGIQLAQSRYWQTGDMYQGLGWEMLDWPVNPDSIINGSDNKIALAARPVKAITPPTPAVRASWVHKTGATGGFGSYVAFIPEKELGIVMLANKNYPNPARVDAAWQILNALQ
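AmpC (5.3 nM in the dispensed reagent) in 20 mM phosphate pH 7.0 with 0.01% (detergent screen) or 0.0001% Triton X-100 was preincubated with compounds for 15 min at room temperature. Nitrocefin was then added from an 800 uM solution, and hydrolysis was followed at 480 nm.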
AmpC no deterg: inhibitors of E. coli AmpC beta-lactamase without detergent; P00811; AmpC nitrocefin hydrolysis, absorbance 480 nm, 0.0001% Triton; Potency, µM (highest dose often 57.1 µM), usual class: inhibitors; 330,000 tested, 0.52% active; AID 485341; note: nearly all actives have a fitted effect of over 20% in size
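AmpC (5.3 nM in the dispensed reagent) in 20 mM phosphate pH 7.0 with 0.01% (detergent screen) or 0.0001% Triton X-100 was preincubated with compounds for 15 min at room temperature. Nitrocefin was then added from an 800 uM solution, and hydrolysis was followed at 480 nm.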
CHX counter: counter-screen hit for Shiga toxin inhibitors, cycloheximide; cell reporter, cycloheximide protein synthesis inhibition counterscreen; max response, %; 300,000 tested, 12% active; in the data active = max response mostly above about 13%, no sharp cut-off; inactive = mostly below about 14%; note: read at 38.3 µM for the half of the compounds with a filed dose
SARS PLpro yeast: inhibitors of SARS-CoV papain-like protease in yeast; S. cerevisiae expressing SARS-CoV PLpro, growth rescue; Potency, µM (doses to about 32.9 µM), hits mostly activators; 330,000 tested, 0.19% active; calls by dose curve; note: nearly all actives have a fitted effect of over 55% in size
Shiga inhibitor: inhibitors of Shiga toxin in Vero cells; AID 2315; Vero cells, Shiga toxin protein synthesis inhibition reporter; inhibition, % at 38.7 µM; 290,000 tested, 9.2% active; in the data active = inhibition mostly above about 28%, no sharp cut-off; inactive = mostly below about 43%
AMA1 RON2 block: AMA1-RON2 (P. falciparum) interaction inhibition. AlphaScreen AMA1-biotinylated RON2 peptide binding. Potency, µM (top dose mostly 58.2 µM), actives largely listed as inhibitors. 360,000 tested, 0.2% active; note: nearly all actives have a fitted effect of over 45% in size
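AMA1 (3D7) with his tag at 25 nM final met compounds first, then biotinylated RON2 peptide at 25 nM; detection used donor plus acceptor beads, 10 µg/mL apiece, read by AlphaScreen after 30 min at room temperature.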
Large screens that a line does not name were inactive. The full list was thinned out, with hits kept by preference. Unless noted, calls come from the whole dose curve; as a rule, active = well fitted curve in the direction sought with a large enough effect; inconclusive = small, poorly fitted or top-dose-only effect, or another doubt; inactive = no such curve, though single readings can be large; an effect the other way counts as inactive or inconclusive.

O=C1c2ccccc2NC(c2ccccn2)N1c1ccc(Cl)cc1 (centres undefined)	CHX counter 31, Shiga inhibitor 71
COc1ccc(OC)c(S(=O)(=O)Nc2cccc3c(O)cccc23)c1	none (no result: AmpC inh detg, AmpC no deterg, CHX counter, SARS PLpro yeast, Shiga inhibitor)
Cc1ccc2nc(SCC(=O)c3c(C)[nH]c4ccccc34)[nH]c2c1	CHX counter 21
Cc1cc2c(cc(C(=O)OCC(=O)NCc3ccco3)n2C)s1	CHX counter 15
CC(C)OC(=O)/C(=C\c1ccc2c(c1)c1ccccc1n2C)NC(=O)c1ccccc1	CHX counter 29, Shiga inhibitor 67
CC(=O)c1ccc(OCCCC(=O)NCCc2ccccc2)cc1	CHX counter 31
O=C(N/N=C/c1ccc(Cl)cc1Cl)c1n[nH]c2c1CCCC2	CHX counter 20.7, Shiga inhibitor 67.2
CC1SCC(NC(=O)c2ccccc2Cl)CS1 (centres undefined)	CHX counter 52.8, Shiga inhibitor 73.8
COc1cccc(CNC(=O)CCC2CCCN(C(=O)c3cc(C4CC4)[nH]n3)C2)c1 (centres undefined)	CHX counter 17, Shiga inhibitor 34
Cn1cnc(S(=O)(=O)N2CCCC(C(=O)Nc3ccc(F)cc3Cl)C2)c1 (centres undefined)	none (no result: AmpC no deterg, CHX counter, SARS PLpro yeast, Shiga inhibitor, AMA1 RON2 block)
CCCCc1cc(=O)oc2cc(C)cc(OCC(=O)Nc3ccccn3)c12	CHX counter 21, Shiga inhibitor 61
CCCOc1ccc(CNC(=S)N/N=C/c2ccc([N+](=O)[O-])cc2)cc1	none
COc1cc(/C=N/n2cnn(Cc3ccccc3Cl)c2=S)cc(OC)c1OC	AmpC inh detg inconclusive
CC(C)C(=O)N1CCc2cc(-c3csc(N)n3)ccc21	CHX counter 21.6, SARS PLpro yeast inconclusive
CC(=O)NCC(=O)OCC(=O)c1ccc2ccccc2c1	none
CN(C(=O)c1ccc2c(=O)n3c(nc2c1)CCCCC3)c1ccccc1F	CHX counter 17
O=C(O)COc1ccc(/C=C/C(=O)c2ccc(C3CCCCC3)cc2)cc1	AmpC inh detg inconclusive, CHX counter 26
Cc1cccc(NC(=O)CNC(=O)c2ccco2)n1	AmpC inh detg inconclusive (no result: CHX counter, Shiga inhibitor)
CC(=O)c1ccc(NCC2COc3ccccc3O2)c([N+](=O)[O-])c1 (centres undefined)	CHX counter 31, Shiga inhibitor 57, AMA1 RON2 block inconclusive
CCOC(=O)c1cccc(NC2c3ccccc3C(=O)N2Cc2ccco2)c1 (centres undefined)	AmpC inh detg inconclusive, AmpC no deterg 0.891µM
O=C(OCc1c(-c2ccccc2)ncc2ccccc12)c1ccco1	none (no result: AmpC inh detg, CHX counter, Shiga inhibitor)
O=C(Nc1ccccc1)C1=C[C@@H](c2ccc(Br)cc2)C[C@@H](OCCCCO)O1	CHX counter 52, Shiga inhibitor 86
O=C(CNS(=O)(=O)c1cccs1)N1CCCCC1	none
CC1(C)CC(=O)N(c2ccc(C#N)cc2)C(=O)C1	none
CCOc1cc(C(=O)NC(C)Cc2cccs2)cc(OCC)c1OCC (centres undefined)	none
CN(C)S(=O)(=O)N(CC(=O)NCCSCc1c(F)cccc1Cl)c1ccccc1	none (no result: AmpC no deterg, CHX counter, SARS PLpro yeast, Shiga inhibitor, AMA1 RON2 block)
CC1=NN(c2ccccc2)C(=O)/C1=C\c1cc(C)n(C)c1C	CHX counter 29, Shiga inhibitor 49
O=C(NCCc1ccc(Cl)cc1)c1cccs1	CHX counter 42, Shiga inhibitor 134
C/C(CC(=O)Nc1ccc(Br)cc1)=N\NC(=O)c1cccc(O)c1	AmpC inh detg inconclusive, CHX counter 44, Shiga inhibitor 69
CC(C)(C)NC(=S)Nc1cccc(C(F)(F)F)c1	none
CCOC(=O)Nc1sc2nc(C)cc(C)c2c1-n1cccc1	none
CC1CCc2nc(NC(=O)c3cc(C(C)(C)C)nn3C)sc2C1 (centres undefined)	none
CCOC(=O)CN(C(=O)COC(=O)C1(c2ccccc2)CC1)c1ccc(F)cc1	none (no result: CHX counter, Shiga inhibitor)
COc1ccc(C(=O)/C=C/c2ccc(OCc3ccccc3)cc2)cc1CSCC(=O)O	none
COc1ccc(Nc2ncnc3sccc23)cc1OC	none
CC(NC(=O)c1cc(-c2cccs2)on1)c1ccccc1 (centres undefined)	none
CCCn1cnc2c(oc3ccccc32)c1=O	CHX counter 29, Shiga inhibitor 39
CN1C[C@@H]2C[C@@H](C3=Cc4cc(Cl)ccc4OC3)N3CCC[C@@]23C1=O	none
Cc1cc(Cl)ccc1OCC(=O)N1CCCCC1	CHX counter 47, Shiga inhibitor 64
CC(=O)c1sc(Nc2ccc(Oc3ccccc3)cc2)nc1C	none (no result: AmpC inh detg, AmpC no deterg, CHX counter, SARS PLpro yeast, Shiga inhibitor)
CCOC(=O)CN1C(=O)/C(=C/c2c(F)cccc2Cl)Oc2ccccc21	CHX counter 18.8, Shiga inhibitor 19.0
CCN(CC(=O)NCc1ccc(F)cc1)C(=O)c1ccc(COc2ccccc2)cc1	CHX counter 52, Shiga inhibitor 99
COc1ccc(C(=O)N/N=C(\C)CC(=O)Nc2ccc3c(c2)OCO3)cc1	CHX counter 37, Shiga inhibitor 55
CC(C)OC(=O)/C(=C/c1ccc2c(c1)c1ccccc1n2C)NC(=O)c1ccccc1	CHX counter 20, Shiga inhibitor 53
COc1cccc(CNC(=O)C2CCN(S(=O)(=O)c3ccc4c(c3)OCCO4)CC2)c1	none
O=S(=O)(c1cccs1)N1CCN(Cc2nc3ccccc3s2)CC1	CHX counter 38.1, Shiga inhibitor 48.6
Cc1nc(-c2ccccc2)sc1C(N)=O	none
Cc1ccc(SCC(=O)N2CCCC2)cc1	AmpC inh detg inconclusive, CHX counter 23, Shiga inhibitor 124
CCCc1[nH]n(-c2nc3ccccc3s2)c(=O)c1C=NCC1CCCO1 (centres undefined)	CHX counter 24.4
CCC(=O)N/N=C/c1ccc(-c2ccc([N+](=O)[O-])cc2)o1	none
O=C1N=C(N2CCOCC2)S/C1=C/c1cccs1	AmpC inh detg inconclusive, CHX counter 25
COc1ccc2oc(=O)c(-c3csc(Nc4ccc(O)cc4)n3)cc2c1	CHX counter 46, Shiga inhibitor 85
O=C(Nc1ccccc1)c1ccc(NCCc2ccccc2)c([N+](=O)[O-])c1	AmpC inh detg inconclusive
COc1ccc(CN(C)C(=O)Cn2ccc(N)nc2=O)cc1OC	none (no result: CHX counter, Shiga inhibitor)
O=C(NC1CCCC1)c1sc(=S)n2c1[nH]c(=O)c1ccccc12	none
CN(C(=O)c1ccc(OC2CCN(CCc3ccccc3)CC2)cc1)C1CCOC1 (centres undefined)	none
